# Inconclusive results are not listed. A number with no mark means an inactive call. The source made the active and inactive calls. The call rests on the fitted dose curve; in most records, active means well fitted inhibition curve with a large enough effect; inconclusive means small, poorly fitted or top-dose-only effect; inactive means flat fitted curve, though single readings scatter.
# How the values were obtained:
# HEK293 = experiment: Cytotoxic Profiling of Annotated Libraries Using Quantitative High-Throughput Screening (AID 1296008); conditions: Five cell lines viability, CellTiter-Glo ATP luminescence, 48-72 h; max response: hits give low values; on max response: on the % scale 0 is the no-effect control and ±100 the full control effect
# In short: (§1)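 Cytotoxicity was measured as CellTiter-Glo ATP luminescence, read after 10 min at room temperature. Compound treatment of the cells lasted 48 or 72 hr at 37 degrees Celsius in a qHTS format.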
# KB-3-1 = experiment: as above; conditions: Five cell lines viability, CellTiter-Glo ATP luminescence, 48-72 h; max response: hits give low values
# In short: as §1
# MCC-13 = experiment: qHTS assay to identify novel small-molecules to repurpose for Merkel cell carcinoma treatment (AID 1296009); conditions: MCC and control cell lines, CellTiter-Glo viability, 72 h; series mostly up to 46 µM
# In short: (§2)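 Cell viability measured by CellTiter-Glo following 72 hr compound treatment at 37 degree celsius, with NPC and MIPE libraries tested in 8- and 11-point concentration series.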
# MCC-26 = experiment: as above; conditions: MCC and control cell lines, CellTiter-Glo viability, 72 h; series mostly up to 46 µM
# In short: as §2
# MKL-1 = experiment: as above; conditions: MCC and control cell lines, CellTiter-Glo viability, 72 h; series mostly up to 46 µM
# In short: as §2
# MKL-2 = experiment: as above; conditions: MCC and control cell lines, CellTiter-Glo viability, 72 h; series mostly up to 46 µM
# In short: as §2
# CRL-7250 = normal cell line; experiment: Cytotoxic Profiling of Annotated Libraries Using Quantitative High-Throughput Screening (AID 1296008); conditions: Five cell lines viability, CellTiter-Glo ATP luminescence, 48-72 h; max response: hits give low values; on max response: on the % scale 0 is the no-effect control and ±100 the full control effect
# In short: as §1
# HaCat [1] = experiment: as above; conditions: Five cell lines viability, CellTiter-Glo ATP luminescence, 48-72 h; max response: hits give low values
# In short: as §1
# NIH3T3 = experiment: as above; conditions: Five cell lines viability, CellTiter-Glo ATP luminescence, 48-72 h; max response: hits give low values
# In short: as §1
# HACAT [2] = experiment: qHTS assay to identify novel small-molecules to repurpose for Merkel cell carcinoma treatment (AID 1296009); conditions: MCC and control cell lines, CellTiter-Glo viability, 72 h; at 44.8 µM (top of the series) unless noted
# In short: as §2
# HEK293T = experiment: as above; conditions: MCC and control cell lines, CellTiter-Glo viability, 72 h; at 44.8 µM (top of the series) unless noted
# In short: as §2
# P94_40 = experiment: qHTS profiling for inhibitors of Plasmodium falciparum proliferation (AID 504749); conditions: P. falciparum in erythrocytes, SYBR Green DNA, 72 h; series mostly up to 28.7 µM
# In short: (§3)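 In a 72 h erythrocytic culture (37 C, humidified, 5% CO2) at 2.5% hematocrit and 0.3% starting parasitemia, compounds were tested; SYBR Green I in detergent lysis buffer stained parasite DNA overnight.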
# PAD = experiment: as above; conditions: P. falciparum in erythrocytes, SYBR Green DNA, 72 h; series mostly up to 28.7 µM
# In short: as §3
# PC15 = experiment: as above; conditions: P. falciparum in erythrocytes, SYBR Green DNA, 72 h; series mostly up to 28.7 µM
# In short: as §3
# PC26 = experiment: as above; conditions: P. falciparum in erythrocytes, SYBR Green DNA, 72 h; series mostly up to 28.7 µM
# In short: as §3
# PC49 = experiment: as above; conditions: P. falciparum in erythrocytes, SYBR Green DNA, 72 h; series mostly up to 28.7 µM
# In short: as §3
# SC27B = experiment: as above; conditions: P. falciparum in erythrocytes, SYBR Green DNA, 72 h; series mostly up to 28.7 µM
# In short: as §3
# TAB109 = experiment: as above; conditions: P. falciparum in erythrocytes, SYBR Green DNA, 72 h; series mostly up to 28.7 µM
# In short: as §3
# TAB113 = experiment: as above; conditions: P. falciparum in erythrocytes, SYBR Green DNA, 72 h; series mostly up to 28.7 µM
# In short: as §3
# TAB165 = experiment: as above; conditions: P. falciparum in erythrocytes, SYBR Green DNA, 72 h; series mostly up to 28.7 µM
# In short: as §3
# Further: nearly all actives have a fitted effect of over 60% in size.
# Potency means the concentration at half of the fitted maximal effect.
smiles,measurement,setting,value
CC(=O)Nc1ccn(C2COC(COC(=O)c3ccccc3)O2)c(=O)n1 (configuration not stated),Potency,HEK293,18.8 µM (active)
same,outcome,KB-3-1,inactive
same,Potency,MCC-13,inactive
same,Potency,MCC-26,inactive
same,Potency,MKL-1,inactive
same,Potency,MKL-2,inactive
CCCC(=O)c1cc(O)c(O)cc1O,max response,CRL-7250,-22.6%
same,max response,HaCat [1],-3.56%
same,Potency,MCC-13,inactive
same,Potency,MCC-26,inactive
same,Potency,MKL-2,27.3 µM (active)
CC(C)(C)c1ccc(O)c(O)c1,Potency,HEK293,12.2 µM (active)
same,max response,KB-3-1,-6.07%
same,Potency,MKL-1,6.86 µM (active)
same,Potency,MKL-2,6.11 µM (active)
COc1ccc2nc(SCc3ncc(C)c(OC)c3C)[nH]c2c1,max response,HEK293,-3.1%
same,outcome,HaCat [1],inactive
same,outcome,NIH3T3,inactive
same,outcome,HACAT [2],inactive
same,Potency,MCC-13,inactive
same,Potency,MCC-26,inactive
same,Potency,MKL-1,inactive
same,Potency,MKL-2,inactive
CCOC(=O)Cn1cccc1-c1nc(-c2ccc(OC)cc2)c(-c2ccc(OC)cc2)s1,Potency,HEK293,8.2 µM (active)
same,max response,HaCat [1],-29.1%
same,max response,KB-3-1,5.97%
same,outcome,NIH3T3,inactive
same,Potency,MCC-13,inactive
same,Potency,MCC-26,inactive
COc1cc2c(cc1OC)CN(C(=O)[C@H](C)N[C@@H](CCc1ccccc1)C(=O)O)[C@H](C(=O)O)C2,outcome,HEK293,inactive
same,max response,HaCat [1],0.663%
same,max response,NIH3T3,-7.08%
same,outcome,HEK293T,inactive
same,Potency,MCC-13,inactive
same,Potency,MKL-1,inactive
same,Potency,MKL-2,inactive
Nc1ncnc2n[nH]c(Nc3ccc(F)cc3)c12,Potency,CRL-7250,10.3 µM (active)
same,outcome,KB-3-1,inactive
CCOC(=O)[C@H](CCc1ccccc1)N[C@@H](C)C(=O)N(CC(=O)O)C1Cc2ccccc2C1,max response,CRL-7250,0.8%
same,max response,KB-3-1,-12.3%
same,Potency,MCC-13,inactive
same,Potency,MCC-26,inactive
same,Potency,MKL-1,inactive
same,Potency,MKL-2,inactive
CC[C@@H]([C@H](C)O)n1ncn(-c2ccc(N3CCN(c4ccc(OC[C@@H]5CO[C@@](Cn6cncn6)(c6ccc(F)cc6F)C5)cc4)CC3)cc2)c1=O,Potency,HEK293,7.5 µM (active)
same,max response,HaCat [1],-3.01%
same,Potency,MCC-13,inactive
same,Potency,MCC-26,inactive
same,Potency,MKL-1,inactive
same,Potency,MKL-2,inactive
CCCCCCCCCCCCCCCC[N+](C)(C)Cc1ccccc1,Potency,P94_40,1.58 µM (active)
same,Potency,PAD,5.62 µM (active)
same,Potency,PC15,7.94 µM (active)
same,Potency,PC26,9.53 µM (active)
same,Potency,PC49,10 µM (active)
same,Potency,SC27B,1 µM (active)
same,Potency,TAB109,3.98 µM (active)
same,Potency,TAB113,14.1 µM (active)
same,Potency,TAB165,12.6 µM (active)
same,Potency,HEK293,5.31 µM (active)
same,Potency,NIH3T3,11.9 µM (active)
same,Potency,MKL-1,5.96 µM (active)
same,Potency,MKL-2,0.335 µM (active)
Cc1c(C)c2c(c(C)c1OC(=O)CCC(=O)OCCO)CC[C@@](C)(CCC[C@H](C)CCC[C@H](C)CCCC(C)C)O2,max response,CRL-7250,-109%
same,max response,KB-3-1,-31.1%
same,max response,NIH3T3,-19.3%
same,Potency,MCC-13,inactive
same,Potency,MCC-26,inactive
same,Potency,MKL-1,inactive
same,Potency,MKL-2,inactive
CCOC(=O)C1=C(C)NC(C)=C(C(=O)OCC)C1c1ccccc1/C=C/C(=O)OC(C)(C)C,Potency,HEK293,7.5 µM (active)
same,Potency,MCC-26,inactive
same,Potency,MKL-1,26.6 µM (active)
same,Potency,MKL-2,21.1 µM (active)
O=C(Nc1ccc(Cl)cc1)Nc1ccc(Cl)c(C(F)(F)F)c1,max response,HEK293,-107%
same,Potency,MKL-1,21.1 µM (active)
same,Potency,MKL-2,7.5 µM (active)
COc1ccc([C@@H]2Sc3ccccc3NC(=O)[C@@H]2O)cc1,max response,CRL-7250,-22.1%
same,Potency,MCC-26,inactive
same,Potency,MKL-2,inactive
NC(=O)C1(N2CCCCC2)CCN(CCCN2c3ccccc3CCc3ccc(Cl)cc32)CC1,Potency,HEK293,10.6 µM (active)
O=C1NCCN1CCN1CCC(c2cn(-c3ccc(F)cc3)c3ccc(Cl)cc23)CC1,Potency,HEK293,6.68 µM (active)
same,Potency,MCC-26,21.1 µM (active)
same,Potency,MKL-1,8.41 µM (active)
same,Potency,MKL-2,2.99 µM (active)
N#CSCC(=O)O,max response,HEK293,0.303%
same,outcome,HaCat [1],inactive
same,outcome,NIH3T3,inactive
same,outcome,HACAT [2],inactive
same,Potency,MCC-13,inactive
same,Potency,MCC-26,inactive
same,Potency,MKL-1,inactive
O=[N+]([O-])c1ccc(O)c2ncccc12,Potency,PAD,inactive
same,Potency,PC15,inactive
same,Potency,PC26,inactive
same,Potency,PC49,inactive
same,Potency,TAB165,14.1 µM (active)
same,Potency,HEK293,8.41 µM (active)
same,Potency,NIH3T3,15 µM (active)
same,Potency,MCC-13,11.9 µM (active)
same,Potency,MCC-26,13.3 µM (active)
same,Potency,MKL-1,3.76 µM (active)
same,Potency,MKL-2,2.66 µM (active)
CC(C)=CCC/C(C)=C/CC/C(C)=C/C(=O)OCC(=O)[C@@]1(O)CC[C@H]2[C@@H]3CCC4=CC(=O)C=C[C@]4(C)[C@H]3[C@@H](O)C[C@@]21C,Potency,HEK293,10.6 µM (active)
same,Potency,MCC-13,inactive
same,Potency,MCC-26,inactive
same,Potency,MKL-1,inactive
same,Potency,MKL-2,inactive
CCOC(=O)c1cc(=O)c2c(OCC(COc3cccc4oc(C(=O)OCC)cc(=O)c34)OC(=O)[C@@H](N)CCCCN)cccc2o1,max response,HEK293,4.3%
same,outcome,HaCat [1],inactive
same,outcome,NIH3T3,inactive
same,outcome,HACAT [2],inactive
same,Potency,MCC-13,inactive
same,Potency,MCC-26,inactive
same,Potency,MKL-1,inactive
CN(C)c1cc2c(Nc3ccc4c(cnn4Cc4ccccc4)c3)ncnc2cn1,max response,CRL-7250,-15%
same,max response,NIH3T3,-15.7%

# From PubChem BioAssay (NCATS)
